Reference: ChEMBL document CHEMBL3988442, “University of Dundee, Small-Polar-MMV Screening Library” (2021)
Screen size: about 48,000 compounds; about 13,000 (27%) showed an effect of 50% or more. Some of the results follow.

Test system: Wolbachia pipientis
Assay: Anti-Wolbachia Cell-Based Screen
Assay type: functional
Parameters: scale not given: in the data most compounds retested in dose-response had high values
Settings: 5 µM

Structure (SMILES) | Percent Effect
CC(C)c1nc(-c2cc(C(=O)NCCCO)c3ccccn23)cs1 | -2.585%
CC(=O)N1CCCCC1c1nnc2n1CCNC2 (configuration not stated) | 131%
CCNC(=O)N(Cc1ccoc1)C1CCCCC1 | -0.3193%
CC[C@@H]1N(Cc2ccoc2)CCC[C@]12CCC(=O)N2CCOC.O=C(O)C(F)(F)F | 119.5%
Cc1ncc(CN2CCCC2)c2cc(C(=O)c3ccc(Br)cc3)oc12.Cl | 139.8%
Cc1n[nH]c(C)c1CCN(C)C(=O)c1ccc(CN2CCCCC2)cc1 | -26.72%
COc1ccc(CN(C)[C@@H]2CN(C(=O)c3cccnc3)C[C@H]2O)cc1 | 87.24%
CC1CN(C(=O)CN(Cc2ccccc2Cl)C2CCCC2)CCO1 (configuration not stated) | 167.1%
Cc1nnc2n1CCN(CCC(=O)Nc1sccc1C#N)C2 | 5.791%
Cc1ccc2[nH]c([C@H]3CCN(CC4CCCCC4)C3)nc2c1 | 2.151%
CC(O)CN1CCC(CNCCOCC(F)(F)F)CC1 (configuration not stated) | 8.822%
CCCn1ccnc1-c1nccn1CCn1cnnc1 | 87.43%
CN1CCC(NC(=O)[C@H]2CC[C@@H]3[C@@H](CCN3c3ncccn3)O2)CC1.O=C(O)C(F)(F)F.O=C(O)C(F)(F)F | 7.6%
CC(C(=O)N1CCOCC1)S(=O)(=O)Cc1nc(C(C)(C)C)no1 (configuration not stated) | -2.634%
COc1ccc(OCCCNC(=O)NCc2csc(C)n2)cc1 | -1.518%
CN(C)C(=O)N1CC2(CCNCC2)c2cc(F)ccc21.O=C(O)C(F)(F)F | 2.852%
Cc1cc(C(=O)N2C[C@@H]3[C@@H](CN(C)CCCn4cccn4)[C@@H]3C2)c(C)o1 | 2.079%
CCOc1cc2c(cc1CN1CCC3(CC1)CNC(=O)C3)CCC2 | 89%
Cc1[nH]ncc1C(C)NCc1cccnc1 (configuration not stated) | -9.734%
O=C(O)C(F)(F)F.O=C1CCC2(CCN(c3ncc(F)cn3)CC2)N1Cc1ccncc1 | -48.93%
NC(=O)C1CCN(C(=O)Cn2nc(-c3ccccc3)oc2=O)C1 (configuration not stated) | -8.478%
O=C(NC1CC(=O)N(Cc2cccc(F)c2)C1)c1ccncc1 (configuration not stated) | 2.208%

Structure (SMILES) | Percent Effect
COc1cccc(-c2noc(-c3ccc(NCC(C)O)nc3)n2)c1OC (configuration not stated) | -13.68%
CN(C)Cc1csc(-c2nccn2CCc2cccnc2)c1 | -6.294%
CCOCCCNc1ncc(-c2cccc(F)c2)c(-c2nccn2C)n1 | 61.85%
Cc1cc(NC(=O)CN2CCn3c(C)nnc3C2)no1 | 3.854%
Cc1ccc(N2CCCN(C(=O)CC3C=CCC3)CC2)nn1 (configuration not stated) | 107%
Cn1cnc(S(=O)(=O)NCCCN2CCCCCC2)c1Cl | 0.4653%
CC(C)(C)c1cc(CN2CCOCC(O)C2)n[nH]1 (configuration not stated) | 40.36%
CC(CNC(=O)N1CCSCC1)Cc1cccs1 (configuration not stated) | 19.49%
Cc1cc(F)ccc1NCC(=O)NCC(F)(F)F | 8.632%
COCCN1CCCC2(CCN(c3nccc4ccccc34)C2)C1=O (configuration not stated) | 0.09488%
O=c1nc(SCc2ccc(Cl)cc2)c2c(n1CCO)CCC2 | 7.751%
CN(C)C[C@H]1OC[C@@H]2CCN(C(=O)NCc3cccc(F)c3)C[C@@H]21 | 12.45%
CC(C)CCN1CCCC12Cc1ccccc1CNC2=O (configuration not stated) | 106.1%
CC(=O)N1CCN(C2CCCCc3ccccc32)CC1 (configuration not stated) | -7.249%
Cc1nn(C)cc1-c1cncn1CCN(C)C1CCCC1.Cl | 82.1%
O=C(CSCC1CC1)N1CCCC(c2nccn2Cc2ccccn2)C1 (configuration not stated) | -4.276%
CCN(Cc1cccc(Cl)c1)Cc1ncc(C(C)(C)C)o1 | -36.69%
CC(=O)c1c(F)cccc1N1CCC(CS(N)(=O)=O)CC1 | -2.597%
Cc1cc(CN(C)Cc2cnc3c(c2)c(C)nn3C)no1 | -2.389%
CCn1ncc2c1CCCC2NCc1ccc(OC)c(C)c1 (configuration not stated) | -3.93%
CCn1ccnc1CN1CCCN(C(=O)c2ccc(C#N)cc2)CC1 | -7.951%
CCC(OC)C(=O)N1CCc2nc(NC)nc(C(=O)N3CCCC3)c2C1 (configuration not stated) | 0.1298%

Structure (SMILES) | Percent Effect
O=C(CN(Cc1cccs1)C1CCS(=O)(=O)C1)NCC1CCCCC1 (configuration not stated) | 2.941%
Cc1cnc(CN2CCCC(c3cc(C(F)(F)F)[nH]n3)C2)cn1 (configuration not stated) | -5.55%
Cc1cc(C(=O)N2CCCC(C)C2)ccc1NCc1nc(C(C)C)no1 (configuration not stated) | 111.7%
Cc1nc(CN2C[C@@H]3CN(c4ncc(F)cn4)C[C@@H]3C2=O)cs1.O=C(O)C(F)(F)F | -12.56%
O=C(COCC1CC1)N1CCSCC1 | -4.058%
CC(O)CN1CCC(CNCc2c[nH]nc2C(C)(C)C)CC1 (configuration not stated) | -0.09307%
CCOCC1CN(S(=O)(=O)N(C)C)Cc2cnn(CC)c21.O=C(O)C(F)(F)F (configuration not stated) | -6.757%
COc1cccc(C(CO)NC(=O)Cc2cccc(C)c2)c1 (configuration not stated) | -8.321%
Cc1nc(C)c(CN2CCC(N(C)Cc3nnc(C4CC4)o3)C2)s1 (configuration not stated) | 83.42%
CN(Cc1ccccc1)CC1(O)CCCN(CC(C)(C)C)C1=O (configuration not stated) | 2.381%
Cc1nn(C(C)C)c(C)c1NC(=O)c1ccccc1 | -6.028%
CCOC[C@@H]1CC[C@H]2[C@H](CCN2C(=O)c2cnccn2)O1 | 112.7%
O=C(OCc1cccs1)c1cccc(C(=O)N2CCCC2)n1 | -3.794%
COc1ccc(N2CCC(C(=O)/N=c3/[nH]ccs3)CC2)nn1 | 7.434%
Cn1c(NCCC(=O)N2CCCC2)c(C#N)c(=O)n(C)c1=O | 17.52%
Cc1nc(N(C)C)nc(N2CCC3(CC2)CNC(=O)O3)c1C | 97.26%
Cc1ccnc(NCCNC(=O)Cc2c(C)[nH]c3c(C)ccc(C)c23)c1 | -11.21%
Cn1ncnc1NS(=O)(=O)c1ccc(F)cc1 | -13.8%
COc1ccccc1-c1cc(C(F)(F)F)c2c(C)nn(CC(=O)O)c2n1 | -3.37%
O=C(c1ccccn1)N1CCN(C(c2ccccc2)C(F)(F)F)CC1 (configuration not stated) | 20.54%
c1ccc(COCCN2CCc3[nH]cnc3C2c2ccoc2)cc1 (configuration not stated) | 3.153%
COc1cc(Cl)cc(C(=O)N2CCC3(CCCNC3)C2)c1 (configuration not stated) | -2.555%

Structure (SMILES) | Percent Effect
O=C(NCC(O)c1ccoc1)Nc1cccs1 (configuration not stated) | 112.3%
CCN(C)S(=O)(=O)N[C@H]1CN(c2ccc(F)cn2)C[C@@H]1C(C)C | 1.28%
CCc1cccc2cc(CNCCCN3CCOCC3)c(=O)[nH]c12 | 109.4%
CC(=O)N[C@@H]1CN(C2CCN(c3ccccc3F)CC2)C[C@H]1C(C)C | 33.97%
CN1CCN(S(=O)(=O)c2ccc3c(c2)CN(C(=O)C(C)(C)C)CC3)CC1 | -9.365%
C=C(C)COc1cccc(CN(C)C(C)c2nccs2)c1 (configuration not stated) | 12.61%
CCCc1nc(CN(CC)C(=O)c2ccc3c(c2)nnn3C)no1 | 9.755%
CN(Cc1ccccc1OC(F)(F)F)C(=O)C1CCCN(C(N)=O)C1 (configuration not stated) | 15.24%
CS(=O)(=O)NC1(CCc2ccc(NC(=O)C3CC3)nc2)CCCCC1 | 95.32%
COc1cccc(N2CCN(C(=O)c3ccc(=O)n(C)c3)CC2)c1 | -5.711%
CCC(=O)N1CCCCC1c1nc(O)c2c(n1)CN(S(C)(=O)=O)CC2 (configuration not stated) | 103.7%
COCCN(Cc1ccc(C)o1)C(=O)Nc1ncc(C)s1 | 4.146%
CN1CCN(CCCNS(=O)(=O)Cc2ccccc2F)CC1 | -19.52%
CCn1ccnc1CN1CCCN(C(=O)c2cccn2C)CC1 | 1.946%
Cc1nn(C)c(Oc2ccc(Cl)cc2)c1CN1CC[C@H](CO)[C@@H](O)C1 | -1.259%
Cc1nc(C2CCCN(C(=O)c3cc(Cl)c[nH]3)C2)no1 (configuration not stated) | 0.9971%
COc1ccc(O[C@H]2COCCN(Cc3cccc4c3OCO4)C2)cc1 | -9.045%
Cn1cc(CN2C[C@@H]3COC[C@]3(C(=O)NCc3ccccn3)C2)cn1.O=C(O)C(F)(F)F.O=C(O)C(F)(F)F | -3.108%
CCc1nnc(CN2CCN(C(=O)c3ccccn3)CC2)o1 | -6.012%
Cc1nc(C)n(CC2CCCN2Cc2ncc(C(C)(C)C)o2)n1 (configuration not stated) | 109.1%
c1ccc(-c2cnc(CNC3CCc4ncnn4C3)o2)cc1 (configuration not stated) | 7.622%
CCN(CC)CCn1cnc(-c2ccccc2)c1-c1ncc[nH]1 | -14.65%

Structure (SMILES) | Percent Effect
COCc1nc(CN2CCOC(CN(C)c3cccnn3)C2)cs1 (configuration not stated) | 6.806%
Cc1ccc(-c2cc(C(=O)N3CCCC3c3cccnc3)[nH]n2)o1 (configuration not stated) | -6.11%
Cc1ccc(-c2noc([C@H](N)CC(C)C)n2)nn1 | 0.7851%
Cc1n[nH]c(=O)c2c(NC(=O)CN3CCOCC3C)oc(C)c12 (configuration not stated) | 12.8%
O=C1CC2(CCN(c3nncs3)C2)CN1c1cncnc1 (configuration not stated) | 102.2%
c1ccc(Cc2noc(CN3CCCCC3Cn3cccn3)n2)cc1 (configuration not stated) | 121.7%
CS(=O)(=O)N1CCCC(Cc2cncc(Br)c2)CC1 (configuration not stated) | 127%
COc1ccccc1C(=O)NC[C@H]1COCc2nc3c(C)cccc3n21 | -7.945%
CC(C)N1CCCn2nc(C(=O)NCc3ccccc3F)cc2C1 | -19.91%
CN(Cc1cscn1)C1CCN(C(=O)OC(C)(C)C)CC1 | -0.6066%
CCC(C)N1CCc2c(C(=O)N(C)Cc3ccccn3)nn(C)c2C1 (configuration not stated) | -11.92%
O=C(NCCNc1ncccn1)C1CCN(C(=O)N2CCCC2)CC1 | 88.68%
Cn1ncnc1NCc1ccc(Br)cc1 | 79.22%
CCCc1noc(CN(C)C(=O)C2COc3ccccc3C2)n1 (configuration not stated) | -0.2082%
O=C(O)C(F)(F)F.c1cnc(N2C[C@@H]3COC[C@]3(COCC3CCCC3)C2)nc1 | 99.14%
CC(C)c1ccc(CNC(C)c2ccc(S(=O)(=O)N(C)C)cc2)cc1 (configuration not stated) | 1.332%
Cn1ccnc1NC[C@@H]1CCC[C@@H]2CN(CC3CC3)C[C@@H]21.O=C(O)C(F)(F)F | 12.38%
O=C(O)CCN(Cc1ccc(F)c(F)c1)C(=O)C1CC1 | 170.7%
CC(C)(C)Oc1ccc(NCC(=O)NCc2ccco2)cc1 | 90.6%
